IP6K1 inhibitor – blocks human inositol hexakisphosphate kinase 1 | Q92551 | IP6K1 kinase, ADP-Glo luminescence, 2 h; hits give low values | activity change, % (series mostly up to about 58 µM) | 0.81% of 140,000 active; in the data active means activity change below about -25%
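ADP-Glo luminescence measures ADP made by human IP6K1 during a 2 h RT reaction with ATP/IP6 (mix at 1.3 mM/130 uM); top library doses 57.5 and 19.1 uM final.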
SNCA viab count – cell viability loss counter-screen | Potency, µM (highest dose often 57.1 µM), usual class: cytotoxic | HEK-293-SNCA-luc viability, GF-AFC fluorescence, 24 h | 0.12% of 150,000 active; further: nearly all actives have a fitted effect of over 30% in size
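Cytotoxicity counterscreen: after 24 h compound treatment of genome-edited SNCA-luciferase HEK-293 cells, live-cell protease substrate GF-AFC read by fluorescence after 30 min; activity scaled between DMSO (0%) and medium-only (-100%), curves Hill-fitted.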
SNCA expr inh – reduces expression of the alpha-synuclein gene | HEK-293 SNCA-luciferase knock-in, luminescence, 24 h | AID 1671194 | 0.17% of 140,000 active | Potency, µM (highest dose often 57.2 µM), hits mostly inhibitors; further: nearly all actives have a fitted effect of over 45% in size
KDM5B inhibitor – KDM5B demethylase inhibition; Q9UGL1; KDM5B demethylase, FDH-coupled NADH fluorescence (FDH is formaldehyde dehydrogenase); Potency, µM (titrated, usually from 57.7 µM), usual class: inhibitors; 2.6% of 220,000 active; further: nearly all actives have a fitted effect of over 70% in size
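Here, H3K4me3 peptide (12.5 µM in substrate mix) is demethylated by KDM5BΔAP, 200 nM final, after 10 min compound exposure. Formaldehyde product is coupled through FDH (0.25 U/mL in mix) to NADH fluorescence; 30-min ΔRFU feeds dose-response curves.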
A number is an active result; n = inactive; u = inconclusive; x = no result given; [ ] = another dose, or the depositor's remark. Most compounds without a hit are left out; they make up all but 2.9% or so of the library. Unless noted, the call rests on the fitted dose curve; in most records, active means well fitted curve in the direction sought with a large enough effect; inconclusive means small, poorly fitted or top-dose-only effect, or another doubt; inactive means no such curve, though single readings can be large; an effect the other way counts as inactive or inconclusive.

SMILES | IP6K1 inhibitor | SNCA viab count | SNCA expr inh | KDM5B inhibitor
CC1=C/C(=N/NC(=S)NC2CCCCC2)CC1 | x | x | x | n
COc1cccc(Nc2ncc(-c3c(C)noc3C)c3c2OCC3)c1 | n | n | n | 35.5µM
O=C(NCC1COCCO1)c1ccc(CN2CCC(N3CCCC3)CC2)[nH]c1=O (centres undefined) | n | n | n | 28µM
COc1c(C)cccc1C(=O)N1CCOC(c2ccc(Cl)c(Cl)c2)C1 (centres undefined) | n | n | n | n
Cc1ccc(-c2ccc3nnc(CNC(=O)c4ccc(F)c(F)c4)n3n2)cc1C | n | n | u | 32µM
O=C(NCc1ccccc1)c1cnc2n1CCN(Cc1ccccc1O)CC2 | n | n | n | n
O=C(NCCc1ccc2c(c1)OCCO2)c1ccc(NS(=O)(=O)c2ccc(Cl)s2)cc1 | x | x | x | n
Cc1[nH]cnc1-c1nccn1CC(CO)Cc1cccs1 (centres undefined) | n | n | n | n
CN1CCCC2(C1)CN(C)c1ccc(C(=O)Nc3ccc(F)cc3)cc12 (centres undefined) | n | n | n | 35µM
CCn1ccc(C(=O)N2CCC(N3C(=O)C(OCC4CC4)C34CCOCC4)CC2)n1 (centres undefined) | n | n | n | n
COc1ccc(-c2cc3nc4c(c(=O)n3[nH]2)CN(C(=O)c2cc(CN3CCOCC3)on2)CC4)cc1 | n | n | u | 8.9µM
CC(=O)NCC1CCCN(Cc2ccc(-c3ccccc3C#N)o2)C1 (centres undefined) | n | n | u | 28µM
Cc1ccn2c(=O)cc(CN3CC[C@@H]4[C@@H](CCC(=O)N4CCC(C)C)C3)nc2c1 | n | n | n | 28µM
CCCN(Cc1ccncc1)C(=O)c1cnc(-c2ccccn2)[nH]c1=O | n | n | u | 10µM
CN(Cc1ccccc1)C(=O)c1ccnc(-c2nnc3ccc(N4CCOCC4)nn23)c1 | n | n | n | n
CC(=O)Nc1ccc(NC(=O)c2c(C)oc3ccn(Cc4ccc(F)cc4)c(=O)c23)cc1 | n | n | n | 28µM
O=C(c1ccc2c(c1)OCO2)N1CCC(c2n[nH]c(=O)n2-c2ccccc2)CC1 | n | n | n | n
Cc1ccccc1N(C)C(=O)c1cnc(N2CCOCC2)c2ccccc12 | x | x | x | n
COC[C@]1(O)CCN(C(=O)CCc2ccccc2)CC1(C)C | n | n | n | n
Fc1ccc2nc([C@H]3CCN(Cc4ccccc4F)C3)[nH]c2c1 | n | n | n | n
Cc1cn2nc(C(=O)NCc3ccc(Cl)cc3)cc2c(N2CCCC2)n1 | n | n | n | 32µM
COc1ccnc(-c2nnc3ccc(N4C[C@@H](C)O[C@@H](C)C4)nn23)c1 | n | n | n | n
Cc1cnc(CCNC(=O)C2CC=CC2)n1C1CC1 | n | u | n | n
COC(=O)CNC(=O)c1ccc(C(=O)c2ccccc2)cc1 | x | x | x | n
CC(C)CNC(=O)c1cc(-c2ccccc2C(F)(F)F)nc2c1cnn2C | n | x | x | x
SMILES | IP6K1 inhibitor | SNCA viab count | SNCA expr inh | KDM5B inhibitor
Cc1ccc(C(C)(C)c2ccc(C(=O)O)cc2)cc1C | x | x | x | n
O=C(c1cc2c(s1)CN(C1CCCC1)C2)N1CCCN(c2ncccn2)CC1 | n | n | n | 6.3µM
COC(=O)CNC(=O)C1CCCN(c2nc3ncccc3o2)C1 (centres undefined) | n | n | n | 28µM
NC(=O)C1(C(=O)N2C[C@@H](C(=O)O)[C@H](c3ccc4c(c3)OCO4)C2)CC1 | n | n | n | n
CC1=C[C@@H](CNC(=O)c2cnccn2)[C@H](C(C)C)C[C@H]1Cc1nc2ccc(F)cc2[nH]1 | n | u | n | u
NS(=O)(=O)c1ccc(NC(=O)c2cc3ncccn3n2)cc1 | x | x | x | n
COc1ccc(C(=O)N2CCC3(CCC3OC)CC2)cc1F (centres undefined) | n | n | n | x
COc1ccc(Nc2ccnc(N3CCN(C(=O)c4ccc(F)cc4)CC3)n2)cc1 | n | n | n | x
Cc1ccc(-c2cc3c(=O)n(CCNC(=O)c4cccc5[nH]ccc45)ccn3n2)cc1C | n | u | n | 28.2µM
O=C(O)[C@@H]1CN(C(=O)c2ccn[nH]2)C[C@H]1c1ccc2c(c1)OCO2 | n | n | n | n
CCC(C)NC(=O)Cc1csc2nc(C)c(-c3cc(C)n(-c4ccc(C)cc4)n3)c(=O)n12 (centres undefined) | n | n | n | 28.2µM
CCN(CC)Cc1nc(C2(O)CCN(Cc3ccc(F)cc3)CC2)cs1 | n | n | n | n
Cc1cccc(Cl)c1CNC(=O)c1c(C)noc1-c1ccccc1Cl | n | n | n | n
O=C(Nc1ccc(-c2nc3ccccc3o2)cc1)C1CCCC1 | x | x | x | n
COc1cc2ncnc(NCc3cc(F)ccc3F)c2cc1OC | x | x | x | n
O=C(C1CC1)N1CCC2(C1)C(=O)N(CCc1ccccc1)c1ccccc12 (centres undefined) | n | n | u | n
CC(C)Oc1cccc(-c2ccc(C(=O)N(C)C)cc2)c1 | n | n | n | n
COc1ccc(-c2cc(C(=O)NCC(C)C)c3c(C4CCCN4)nn(C)c3n2)cc1 (centres undefined) | n | n | n | 50µM
c1cncc(CN2CCC(C3CCN(Cc4ccc[nH]4)C3)CC2)c1 (centres undefined) | n | n | n | 14.1µM
CCOc1ccc(/C(O)=C2\C(=O)C(=O)N(Cc3cccnc3)C2c2ccc(C)cc2)cc1Cl (centres undefined) | x | x | x | n
O=C(Nc1cccc(F)c1)c1ccc(Cn2ccn3nc4c(c3c2=O)CCCC4)cc1 | n | n | u | 25µM
COc1ccc2[nH]c3c(c2c1)CCNC31CCN(C2CCCC2)CC1 | n | n[12.5 µM] | u | 22µM
CCOC(=O)N1CCC(N2CCc3nc(-c4ccc(Cl)cc4)[nH]c3C2)C1 (centres undefined) | n | n | n | 22µM
O=C(c1cc(CN2CCOCC2)on1)N1CCc2c(nc3cc(-c4ccccc4)[nH]n3c2=O)C1 | n | n | n | 28µM
COCCn1cnc2ccc(-c3ccsc3)nc2c1=O | n | n | n | 35µM
SMILES | IP6K1 inhibitor | SNCA viab count | SNCA expr inh | KDM5B inhibitor
OCC1CN(c2ncccn2)CC12CCN(Cc1ccc3cc[nH]c3c1)CC2 (centres undefined) | n | n | n | 28µM
O=C(NCCN1CCCC1)c1ccc(-c2ccc(N3CCSCC3)nc2)cc1 | n | n | n | 25.1µM
Cn1cnc2cc(Nc3ccc(Cl)cc3F)cc(C(=O)NCc3cccnc3)c21 | n | n | u | 35µM
Cc1ccc2c(n1)N(C)[C@H](CO)CCN(CC1CCCCC1)C2 | n | n | n | 35µM
C=C1C(=O)O[C@@H]2[C@H]1CC(=O)[C@H](C)[C@@](O)(C(=O)/C=C/C)[C@H]2OC(=O)C(C)CC (some centres undefined) | n | 9.3µM | x | x
COc1ccc(S(=O)(=O)N2C[C@@H]3C[C@H](C2)c2ccc(NS(=O)(=O)c4cccc(F)c4)c(=O)n2C3)cc1 | n | n | n | n
COc1ccc(Nc2ncc(-c3ccccc3OC)c3c2OCC3)cn1 | n | n | n | 35µM
COc1ncccc1-c1nccc2c(=O)cc(N(C)C)oc12 | n | n | n | 35µM
COc1ncccc1-c1ccc2onc(C)c2n1 | n | n | n | u

Assay outcomes (PubChem)
